# Measurements reported in PMC11062922 (Nature Chemical Biology, 2023).
# Read-outs that look alike come from different tables or passages of the source.
# Legend:
# [1] = molecular target: Q6ZSR9 (human, UniProt Q6ZSR9); details: read-out: apparent Kd, n = 1
# [2] = tested on: SIK2; details: read-out: apparent Kd, n = 1
# Q6ZSR9, sequence (Q6ZSR9 whole entry, looked up): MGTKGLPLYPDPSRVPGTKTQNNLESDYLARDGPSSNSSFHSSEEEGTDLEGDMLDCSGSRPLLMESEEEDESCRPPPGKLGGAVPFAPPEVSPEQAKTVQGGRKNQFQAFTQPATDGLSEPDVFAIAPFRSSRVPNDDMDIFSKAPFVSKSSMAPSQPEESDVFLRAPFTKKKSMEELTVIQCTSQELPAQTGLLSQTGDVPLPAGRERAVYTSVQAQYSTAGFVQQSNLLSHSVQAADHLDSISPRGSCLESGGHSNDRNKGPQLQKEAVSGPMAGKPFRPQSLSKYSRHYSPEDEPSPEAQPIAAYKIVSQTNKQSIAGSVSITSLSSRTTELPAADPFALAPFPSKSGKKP
substance,measurement,setting,value
Lestaurtinib,potency estimated from few doses,"[1]; compound concentrations:100 nM and 1000 nM (sheet 'Lestaurtinib' of Supplementary Table 1),run:Lestaurtinib_03172_R2,Plate:MR031",54.5 nM
same,potency estimated from few doses,"[1]; compound concentrations:100 nM and 1000 nM (sheet 'Lestaurtinib' of Supplementary Table 1),run:Lestaurtinib_03172_R3,Plate:MR031",57.5 nM
same,potency estimated from few doses,"[1]; compound concentrations:100 nM and 1000 nM (sheet 'Lestaurtinib' of Supplementary Table 1),run:Lestaurtinib_03252_R1,Plate:MR032",61.3 nM
same,potency estimated from few doses,"[1]; compound concentrations:100 nM and 1000 nM (sheet 'Lestaurtinib' of Supplementary Table 1),run:Lestaurtinib_03260_R2,Plate:MR033",113 nM
same,potency estimated from few doses,"[1]; compound concentrations:100 nM and 1000 nM (sheet 'Lestaurtinib' of Supplementary Table 1),run:Lestaurtinib_03260_R3,Plate:MR033",79.5 nM
same,potency estimated from few doses,"[2]; compound concentrations:100 nM and 1000 nM (sheet 'Lestaurtinib' of Supplementary Table 1),run:Lestaurtinib_02339_R2,Plate:MR001",44.6 nM
same,potency estimated from few doses,"[2]; compound concentrations:100 nM and 1000 nM (sheet 'Lestaurtinib' of Supplementary Table 1),run:Lestaurtinib_02364_R1,Plate:MR002",53.6 nM
same,potency estimated from few doses,"[2]; compound concentrations:100 nM and 1000 nM (sheet 'Lestaurtinib' of Supplementary Table 1),run:Lestaurtinib_02367_R1,Plate:MR003",51.8 nM
same,potency estimated from few doses,"[2]; compound concentrations:100 nM and 1000 nM (sheet 'Lestaurtinib' of Supplementary Table 1),run:Lestaurtinib_02367_R2,Plate:MR003",57.3 nM
same,potency estimated from few doses,"[2]; compound concentrations:100 nM and 1000 nM (sheet 'Lestaurtinib' of Supplementary Table 1),run:Lestaurtinib_02367_R3,Plate:MR003",51.5 nM
same,potency estimated from few doses,"[2]; compound concentrations:100 nM and 1000 nM (sheet 'Lestaurtinib' of Supplementary Table 1),run:Lestaurtinib_02381_R1,Plate:MR004",56.4 nM
same,potency estimated from few doses,"[2]; compound concentrations:100 nM and 1000 nM (sheet 'Lestaurtinib' of Supplementary Table 1),run:Lestaurtinib_02381_R2,Plate:MR004",62.4 nM
same,potency estimated from few doses,"[2]; compound concentrations:100 nM and 1000 nM (sheet 'Lestaurtinib' of Supplementary Table 1),run:Lestaurtinib_02381_R3,Plate:MR004",30.1 nM
same,potency estimated from few doses,"[2]; compound concentrations:100 nM and 1000 nM (sheet 'Lestaurtinib' of Supplementary Table 1),run:Lestaurtinib_02407_R1,Plate:MR005",50.7 nM
same,potency estimated from few doses,"[2]; compound concentrations:100 nM and 1000 nM (sheet 'Lestaurtinib' of Supplementary Table 1),run:Lestaurtinib_02407_R2,Plate:MR005",52.5 nM
same,potency estimated from few doses,"[2]; compound concentrations:100 nM and 1000 nM (sheet 'Lestaurtinib' of Supplementary Table 1),run:Lestaurtinib_02422_R2,Plate:MR006",9.74 nM
same,potency estimated from few doses,"[2]; compound concentrations:100 nM and 1000 nM (sheet 'Lestaurtinib' of Supplementary Table 1),run:Lestaurtinib_02422_R3,Plate:MR006",52.6 nM
same,potency estimated from few doses,"[2]; compound concentrations:100 nM and 1000 nM (sheet 'Lestaurtinib' of Supplementary Table 1),run:Lestaurtinib_02437_R1,Plate:MR007",50.6 nM
same,potency estimated from few doses,"[2]; compound concentrations:100 nM and 1000 nM (sheet 'Lestaurtinib' of Supplementary Table 1),run:Lestaurtinib_02437_R3,Plate:MR007",7.45 nM
same,potency estimated from few doses,"[2]; compound concentrations:100 nM and 1000 nM (sheet 'Lestaurtinib' of Supplementary Table 1),run:Lestaurtinib_02438_R2,Plate:MR008",41.4 nM
same,potency estimated from few doses,"[2]; compound concentrations:100 nM and 1000 nM (sheet 'Lestaurtinib' of Supplementary Table 1),run:Lestaurtinib_02438_R3,Plate:MR008",34.7 nM
same,potency estimated from few doses,"[2]; compound concentrations:100 nM and 1000 nM (sheet 'Lestaurtinib' of Supplementary Table 1),run:Lestaurtinib_02443_R1,Plate:MR009",49.3 nM
same,potency estimated from few doses,"[2]; compound concentrations:100 nM and 1000 nM (sheet 'Lestaurtinib' of Supplementary Table 1),run:Lestaurtinib_02443_R2,Plate:MR009",51 nM
same,potency estimated from few doses,"[2]; compound concentrations:100 nM and 1000 nM (sheet 'Lestaurtinib' of Supplementary Table 1),run:Lestaurtinib_02443_R3,Plate:MR009",51.1 nM
same,potency estimated from few doses,"[2]; compound concentrations:100 nM and 1000 nM (sheet 'Lestaurtinib' of Supplementary Table 1),run:Lestaurtinib_02473_R2,Plate:MR010",44.2 nM
same,potency estimated from few doses,"[2]; compound concentrations:100 nM and 1000 nM (sheet 'Lestaurtinib' of Supplementary Table 1),run:Lestaurtinib_02473_R3,Plate:MR010",30.1 nM
same,potency estimated from few doses,"[2]; compound concentrations:100 nM and 1000 nM (sheet 'Lestaurtinib' of Supplementary Table 1),run:Lestaurtinib_02482_R2,Plate:MR011",52.3 nM
same,potency estimated from few doses,"[2]; compound concentrations:100 nM and 1000 nM (sheet 'Lestaurtinib' of Supplementary Table 1),run:Lestaurtinib_02482_R3,Plate:MR011",44.9 nM
same,potency estimated from few doses,"[2]; compound concentrations:100 nM and 1000 nM (sheet 'Lestaurtinib' of Supplementary Table 1),run:Lestaurtinib_02487_R2,Plate:MR012",47.8 nM
same,potency estimated from few doses,"[2]; compound concentrations:100 nM and 1000 nM (sheet 'Lestaurtinib' of Supplementary Table 1),run:Lestaurtinib_02487_R3,Plate:MR012",59.5 nM
same,potency estimated from few doses,"[2]; compound concentrations:100 nM and 1000 nM (sheet 'Lestaurtinib' of Supplementary Table 1),run:Lestaurtinib_02496_R1,Plate:MR013",44.2 nM
same,potency estimated from few doses,"[2]; compound concentrations:100 nM and 1000 nM (sheet 'Lestaurtinib' of Supplementary Table 1),run:Lestaurtinib_02496_R3,Plate:MR013",40.2 nM
same,potency estimated from few doses,"[2]; compound concentrations:100 nM and 1000 nM (sheet 'Lestaurtinib' of Supplementary Table 1),run:Lestaurtinib_02566_R2,Plate:MR014",48.9 nM
same,potency estimated from few doses,"[2]; compound concentrations:100 nM and 1000 nM (sheet 'Lestaurtinib' of Supplementary Table 1),run:Lestaurtinib_02566_R3,Plate:MR014",62.6 nM
same,potency estimated from few doses,"[2]; compound concentrations:100 nM and 1000 nM (sheet 'Lestaurtinib' of Supplementary Table 1),run:Lestaurtinib_02572_R1,Plate:MR015",46 nM
same,potency estimated from few doses,"[2]; compound concentrations:100 nM and 1000 nM (sheet 'Lestaurtinib' of Supplementary Table 1),run:Lestaurtinib_02572_R2,Plate:MR015",51.5 nM
same,potency estimated from few doses,"[2]; compound concentrations:100 nM and 1000 nM (sheet 'Lestaurtinib' of Supplementary Table 1),run:Lestaurtinib_02572_R3,Plate:MR015",51.6 nM
same,potency estimated from few doses,"[2]; compound concentrations:100 nM and 1000 nM (sheet 'Lestaurtinib' of Supplementary Table 1),run:Lestaurtinib_02577_R1,Plate:MR016",51.5 nM
same,potency estimated from few doses,"[2]; compound concentrations:100 nM and 1000 nM (sheet 'Lestaurtinib' of Supplementary Table 1),run:Lestaurtinib_02577_R2,Plate:MR016",44.8 nM
same,potency estimated from few doses,"[2]; compound concentrations:100 nM and 1000 nM (sheet 'Lestaurtinib' of Supplementary Table 1),run:Lestaurtinib_02577_R3,Plate:MR016",46.9 nM
same,potency estimated from few doses,"[2]; compound concentrations:100 nM and 1000 nM (sheet 'Lestaurtinib' of Supplementary Table 1),run:Lestaurtinib_02584_R1,Plate:MR017",51 nM
same,potency estimated from few doses,"[2]; compound concentrations:100 nM and 1000 nM (sheet 'Lestaurtinib' of Supplementary Table 1),run:Lestaurtinib_02584_R2,Plate:MR017",49.6 nM
